This passage reports residual activity results from ChEMBL document CHEMBL2218924, “A broad activity screen in support of a chemogenomic map for kinase signalling research and drug discovery” (Biochem J, 2013).

Assay [1] has as its target Serine/threonine-protein kinase PLK1 (Homo sapiens) (UniProt P53350). As to conditions: at 1 µM; call rule not given here.
For assay [2] the target is unchanged. As to conditions: at 10 µM.
For assay [3], the target named is Serine/threonine-protein kinase PLK3 (Homo sapiens) (UniProt Q9H4B4). As to conditions: at 1 µM.
Sequence of Serine/threonine-protein kinase PLK3 (Homo sapiens) (Q9H4B4 whole entry, looked up): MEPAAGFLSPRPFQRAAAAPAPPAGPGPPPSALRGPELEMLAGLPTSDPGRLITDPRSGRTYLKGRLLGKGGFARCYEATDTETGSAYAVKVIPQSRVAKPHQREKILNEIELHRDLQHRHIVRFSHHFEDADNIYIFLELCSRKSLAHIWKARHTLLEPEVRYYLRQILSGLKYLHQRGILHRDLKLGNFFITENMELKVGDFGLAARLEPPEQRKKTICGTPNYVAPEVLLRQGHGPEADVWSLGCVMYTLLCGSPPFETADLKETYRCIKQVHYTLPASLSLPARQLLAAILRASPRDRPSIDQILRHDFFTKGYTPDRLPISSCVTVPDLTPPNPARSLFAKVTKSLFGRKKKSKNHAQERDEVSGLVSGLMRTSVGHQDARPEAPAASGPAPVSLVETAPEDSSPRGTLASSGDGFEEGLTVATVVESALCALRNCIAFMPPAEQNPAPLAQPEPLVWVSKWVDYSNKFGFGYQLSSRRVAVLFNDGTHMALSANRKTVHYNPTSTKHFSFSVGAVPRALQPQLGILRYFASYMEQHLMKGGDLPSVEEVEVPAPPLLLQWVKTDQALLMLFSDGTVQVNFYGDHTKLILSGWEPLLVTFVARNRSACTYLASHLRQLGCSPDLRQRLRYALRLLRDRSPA
For assay [4] the target is unchanged. As to conditions: at 10 µM.
For assay [5], the target named is T1, cAMP-dependent protein kinase catalytic subunit PRKX (Homo sapiens) (UniProt P51817).
T1 sequence (whole entry): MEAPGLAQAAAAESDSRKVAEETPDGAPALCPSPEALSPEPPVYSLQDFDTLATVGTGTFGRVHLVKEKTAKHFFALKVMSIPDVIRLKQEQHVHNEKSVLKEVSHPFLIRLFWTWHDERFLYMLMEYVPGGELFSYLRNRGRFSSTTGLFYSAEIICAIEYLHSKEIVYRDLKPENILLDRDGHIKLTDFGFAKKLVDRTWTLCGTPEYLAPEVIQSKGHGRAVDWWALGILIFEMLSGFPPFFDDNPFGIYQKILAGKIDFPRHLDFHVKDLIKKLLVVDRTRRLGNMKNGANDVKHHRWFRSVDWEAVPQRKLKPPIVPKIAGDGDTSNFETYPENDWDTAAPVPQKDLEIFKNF
As to conditions: at 1 µM.

Assay [6] concerns the target T1, cAMP-dependent protein kinase catalytic subunit PRKX (Homo sapiens). As to conditions: at 10 µM.
The target of assay [7] is Protein-tyrosine kinase 2-beta (Homo sapiens) (UniProt Q14289). The note with it: at 1 µM.
Assay [8] shares this target. As to conditions: at 10 µM.
Assay [9] has as its target Receptor-interacting serine/threonine-protein kinase 2 (Homo sapiens) (UniProt O43353). The note with it: at 1 µM.
Assay [10] shares this target. As to conditions: at 10 µM.
Assay [11] concerns the target Rho-associated protein kinase 1 (Homo sapiens) (UniProt Q13464). As to conditions: at 1 µM.
Assay [12] has the same target. The note with it: at 10 µM.
The target of assay [13] is Rho-associated protein kinase 2 (Homo sapiens) (UniProt O75116). The note with it: at 1 µM.
Sequence of Rho-associated protein kinase 2 (Homo sapiens) (O75116 whole entry, looked up): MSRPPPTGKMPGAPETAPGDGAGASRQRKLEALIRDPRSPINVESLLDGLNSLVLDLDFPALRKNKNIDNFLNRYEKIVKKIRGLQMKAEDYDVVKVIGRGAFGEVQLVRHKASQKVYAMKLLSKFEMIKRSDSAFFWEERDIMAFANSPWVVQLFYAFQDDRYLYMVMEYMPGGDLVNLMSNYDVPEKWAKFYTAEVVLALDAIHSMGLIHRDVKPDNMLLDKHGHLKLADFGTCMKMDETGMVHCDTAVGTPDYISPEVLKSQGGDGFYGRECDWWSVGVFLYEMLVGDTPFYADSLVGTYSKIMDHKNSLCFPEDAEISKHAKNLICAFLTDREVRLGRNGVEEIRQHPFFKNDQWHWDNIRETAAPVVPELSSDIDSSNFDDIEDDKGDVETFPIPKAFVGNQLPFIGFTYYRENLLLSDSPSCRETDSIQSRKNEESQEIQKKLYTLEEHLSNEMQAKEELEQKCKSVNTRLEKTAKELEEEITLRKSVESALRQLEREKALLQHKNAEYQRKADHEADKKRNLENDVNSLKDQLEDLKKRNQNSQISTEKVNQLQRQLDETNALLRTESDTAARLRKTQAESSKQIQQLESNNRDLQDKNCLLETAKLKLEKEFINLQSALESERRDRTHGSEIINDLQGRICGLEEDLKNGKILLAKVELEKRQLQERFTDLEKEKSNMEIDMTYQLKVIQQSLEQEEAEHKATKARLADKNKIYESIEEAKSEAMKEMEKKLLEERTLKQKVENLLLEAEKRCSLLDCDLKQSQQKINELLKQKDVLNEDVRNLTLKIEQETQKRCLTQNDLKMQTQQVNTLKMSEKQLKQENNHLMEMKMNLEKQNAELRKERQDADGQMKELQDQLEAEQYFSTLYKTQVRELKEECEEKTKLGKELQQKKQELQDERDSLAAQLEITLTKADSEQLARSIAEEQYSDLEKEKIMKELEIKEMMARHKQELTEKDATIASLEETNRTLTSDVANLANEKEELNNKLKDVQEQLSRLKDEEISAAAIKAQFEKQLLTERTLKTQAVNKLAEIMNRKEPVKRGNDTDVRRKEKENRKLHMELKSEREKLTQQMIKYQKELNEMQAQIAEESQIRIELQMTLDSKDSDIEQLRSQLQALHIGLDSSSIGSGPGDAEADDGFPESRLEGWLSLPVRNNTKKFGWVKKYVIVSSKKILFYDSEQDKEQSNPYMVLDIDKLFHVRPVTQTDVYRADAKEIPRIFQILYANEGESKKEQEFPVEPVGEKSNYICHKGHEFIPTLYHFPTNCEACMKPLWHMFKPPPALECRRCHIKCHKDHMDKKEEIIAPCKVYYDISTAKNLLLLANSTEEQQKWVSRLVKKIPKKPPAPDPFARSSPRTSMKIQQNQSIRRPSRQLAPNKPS
Assay [14] has the same target. The note with it: at 10 µM.
Assay [15] deals with Proto-oncogene tyrosine-protein kinase receptor Ret (Homo sapiens) (UniProt P07949). As to conditions: at 1 µM.
Assay [16] has the same target. As to conditions: at 10 µM.
Assay [17] has as its target Macrophage-stimulating protein receptor (Homo sapiens) (UniProt Q04912). As to conditions: at 1 µM.
Assay [18] has the same target. As to conditions: at 10 µM.
The target in assay [19] is Proto-oncogene tyrosine-protein kinase ROS (Homo sapiens) (UniProt P08922). As to conditions: at 1 µM.
Assay [20] has the same target. As to conditions: at 10 µM.

Sequence of Macrophage-stimulating protein receptor (Homo sapiens) (Q04912 25-304 limits assumed): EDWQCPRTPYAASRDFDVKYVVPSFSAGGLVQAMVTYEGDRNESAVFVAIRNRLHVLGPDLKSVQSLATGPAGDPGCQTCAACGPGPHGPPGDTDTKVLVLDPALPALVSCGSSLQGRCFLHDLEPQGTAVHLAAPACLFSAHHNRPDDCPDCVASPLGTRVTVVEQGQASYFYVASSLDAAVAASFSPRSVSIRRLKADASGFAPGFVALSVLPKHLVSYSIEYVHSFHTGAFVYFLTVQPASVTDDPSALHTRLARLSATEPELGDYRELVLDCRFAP
Sequence of Macrophage-stimulating protein receptor (Homo sapiens) (Q04912 310-1400 limits assumed): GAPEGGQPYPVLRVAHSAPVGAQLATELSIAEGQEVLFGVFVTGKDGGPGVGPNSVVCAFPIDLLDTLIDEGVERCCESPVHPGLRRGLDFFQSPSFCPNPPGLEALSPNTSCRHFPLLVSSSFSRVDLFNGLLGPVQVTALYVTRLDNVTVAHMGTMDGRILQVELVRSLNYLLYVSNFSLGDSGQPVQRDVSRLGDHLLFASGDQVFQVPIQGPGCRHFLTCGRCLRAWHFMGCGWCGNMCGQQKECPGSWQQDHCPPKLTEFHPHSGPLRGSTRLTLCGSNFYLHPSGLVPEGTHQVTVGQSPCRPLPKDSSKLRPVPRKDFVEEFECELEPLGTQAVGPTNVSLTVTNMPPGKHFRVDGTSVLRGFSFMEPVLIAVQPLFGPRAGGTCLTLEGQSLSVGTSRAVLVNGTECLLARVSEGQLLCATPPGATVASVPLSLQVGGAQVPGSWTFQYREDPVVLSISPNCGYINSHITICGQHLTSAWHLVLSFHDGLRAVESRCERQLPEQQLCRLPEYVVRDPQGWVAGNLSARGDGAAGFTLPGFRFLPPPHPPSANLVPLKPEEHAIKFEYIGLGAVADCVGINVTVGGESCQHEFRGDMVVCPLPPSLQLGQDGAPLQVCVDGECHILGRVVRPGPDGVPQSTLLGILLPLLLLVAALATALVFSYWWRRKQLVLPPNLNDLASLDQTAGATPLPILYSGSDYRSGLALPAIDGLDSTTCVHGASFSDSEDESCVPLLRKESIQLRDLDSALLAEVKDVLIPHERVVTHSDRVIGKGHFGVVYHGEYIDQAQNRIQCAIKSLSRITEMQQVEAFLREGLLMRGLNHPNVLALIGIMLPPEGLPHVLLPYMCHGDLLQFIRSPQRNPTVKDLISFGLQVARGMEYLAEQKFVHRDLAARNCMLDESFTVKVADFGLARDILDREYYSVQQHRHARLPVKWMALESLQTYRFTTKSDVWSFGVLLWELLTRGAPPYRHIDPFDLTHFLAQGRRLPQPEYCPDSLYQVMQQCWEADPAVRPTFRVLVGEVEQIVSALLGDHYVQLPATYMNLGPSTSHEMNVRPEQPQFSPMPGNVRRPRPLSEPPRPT
Sequence of Serine/threonine-protein kinase PLK1 (Homo sapiens) (P53350 whole entry): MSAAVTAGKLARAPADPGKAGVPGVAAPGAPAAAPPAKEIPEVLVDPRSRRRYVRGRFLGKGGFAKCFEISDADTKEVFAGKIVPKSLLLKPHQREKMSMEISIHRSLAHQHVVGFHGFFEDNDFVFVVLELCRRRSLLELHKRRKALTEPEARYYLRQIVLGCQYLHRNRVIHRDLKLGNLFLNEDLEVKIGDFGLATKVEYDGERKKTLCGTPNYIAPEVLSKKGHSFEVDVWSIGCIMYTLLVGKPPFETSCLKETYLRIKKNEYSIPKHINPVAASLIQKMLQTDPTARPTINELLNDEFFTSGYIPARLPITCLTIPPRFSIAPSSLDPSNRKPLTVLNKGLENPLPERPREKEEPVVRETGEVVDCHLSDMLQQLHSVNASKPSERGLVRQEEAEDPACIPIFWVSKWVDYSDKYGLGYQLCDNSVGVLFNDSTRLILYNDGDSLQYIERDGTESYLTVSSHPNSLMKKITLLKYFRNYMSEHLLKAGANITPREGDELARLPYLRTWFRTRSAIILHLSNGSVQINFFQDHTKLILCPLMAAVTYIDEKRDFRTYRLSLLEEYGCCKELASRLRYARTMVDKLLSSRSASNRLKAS
Sequence of Receptor-interacting serine/threonine-protein kinase 2 (Homo sapiens) (O43353 whole entry): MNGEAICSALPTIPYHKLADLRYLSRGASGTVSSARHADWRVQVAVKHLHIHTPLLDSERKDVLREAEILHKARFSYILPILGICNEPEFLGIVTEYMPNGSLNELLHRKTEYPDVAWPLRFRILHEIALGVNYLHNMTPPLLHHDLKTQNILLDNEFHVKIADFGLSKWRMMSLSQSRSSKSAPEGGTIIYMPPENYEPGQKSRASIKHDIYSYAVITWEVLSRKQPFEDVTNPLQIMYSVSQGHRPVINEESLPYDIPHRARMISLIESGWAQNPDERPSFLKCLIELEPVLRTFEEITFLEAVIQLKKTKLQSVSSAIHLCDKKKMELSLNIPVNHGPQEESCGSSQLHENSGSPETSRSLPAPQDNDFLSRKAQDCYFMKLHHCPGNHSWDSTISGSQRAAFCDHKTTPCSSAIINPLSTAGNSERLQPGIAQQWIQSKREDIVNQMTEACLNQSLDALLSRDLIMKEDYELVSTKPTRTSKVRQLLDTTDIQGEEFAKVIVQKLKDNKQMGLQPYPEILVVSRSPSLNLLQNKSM

In the case of `O=C1Nc2ccc3ncsc3c2/C1=C/c1c[nH]cn1`, the residual activity in assay [1] is 84%; in assay [2], 44%; in [3] it was 70% (inactive); in [4], 68%; in assay [5], 24%; in assay [6] it was 6%. Besides, the residual activity in assay [7] stood at 79%; in assay [8], 17%; in assay [9], 59%; in [10] it was 33%; in [11], 59%; in assay [12], 23%. The residual activity in [13] was determined as 5%; in assay [14] it was 1%; in [15], 9%; in assay [16] it was 0%; in assay [17] it was 60%; in [18], 11%. The residual activity in assay [19] is 88%; in [20], 87%.
As for `O=c1[nH]c2ccccc2n1C1CCN(Cc2ccc(-c3nc4cc5[nH]cnc5cc4nc3-c3ccccc3)cc2)CC1`, the residual activity in assay [1] is 101%; in [2] it was 80%; in assay [3] it was 97% (inactive); in [4], 94%; in assay [5], 98%; in assay [6], 77%. In addition, the residual activity amounted to 128% in assay [7]; 89% in assay [8]; 97% in assay [9]; 64% in assay [10]; 114% in assay [11]; 119% in assay [12]. In addition, the residual activity in assay [13] came to 103%; in assay [14], 74%; in assay [15], 99%; in [16] it was 83%; in assay [17], 103%; in [18], 79%. Moreover, the figures for the residual activity in [19] and in assay [20] were 96% and 93%, respectively.
As to `COc1ccc2c(c[n+](C)c3c4cc5c(cc4ccc23)OCO5)c1OC`, the residual activity in assay [2] was 75%; in [3], 96% (inactive); in assay [4] it was 77%; in assay [6], 81%; in assay [7], 133%; in assay [8], 89%. The residual activity came out at 96% in assay [9]; 88% in [10]; 110% in [11]; 120% in assay [12]; 82% in assay [14]; 86% in assay [15]. Moreover, the figures for the residual activity in assay [17] and in assay [18] were 86% and 75%, respectively.
For the compound `O=C1c2ccccc2-c2nc3nnnn3nc21`, the residual activity in assay [1] was 103%; in [2], 64%; in assay [3], 76% (inactive); in assay [4], 12%; in assay [5], 126%; in [6] it was 117%. Moreover, the residual activity in assay [7] was 146%; in assay [8] it was 107%; in [11] it was 112%; in assay [12], 117%; in assay [15] it was 105%; in [16] it was 114%. In addition, the residual activity worked out at 103% in assay [19] and 110% in assay [20].
With `c1cc(-c2cnn3cc(-c4ccc(OCCN5CCCCC5)cc4)cnc23)ccn1`, the residual activity in assay [5] amounted to 57%; in assay [6] it was 26%; in [8], 77%; in assay [9] it was 14%; in assay [10], 7%; in assay [11], 117%. The residual activity in assay [14] turned out to be 40%; in assay [15] it was 51%; in [16], 5%; in [17], 104%; in assay [18], 83%.
On to `COc1cc2ncnc(Nc3ccc(OCc4ccccc4)cc3)c2cc1OC`, for which the residual activity in [1] was 97%; in [2] it was 78%; in assay [3], 90% (inactive); in [4], 96%; in [5], 81%; in assay [6] it was 76%. In addition, the residual activity in assay [7] came to 111%; in assay [8] it was 67%; in [9], 52%; in assay [10], 46%; in assay [11], 83%; in assay [12], 96%. In addition, the residual activity came to 119% in [13]; 97% in [14]; 75% in assay [15]; 89% in assay [16]; 88% in assay [17]; 80% in assay [18]. Further, the residual activity in assay [19] stood at 108%; in [20], 101%.
Consider `COc1cc2nccc(Oc3ccc(NC(=O)Nc4cc(C)on4)c(Cl)c3)c2cc1OC`, for which the residual activity in [13] is 76%; in [14], 51%.
As to `CC(C)[C@H](CO)Nc1nc(Nc2cccc(Cl)c2)c2ncn(C(C)C)c2n1`, the residual activity was 75% in assay [1]; 45% in [2]; 99% (inactive) in assay [3]; 87% in assay [4]; 81% in assay [5]; 97% in [6]. The residual activity in assay [7] worked out at 35%; in assay [8] it was 4%; in [9], 91%; in assay [10], 85%; in [11], 115%; in [12], 96%. Besides, the residual activity is 95% in assay [13]; 76% in [14]; 91% in [15]; 27% in assay [16]; 92% in assay [17]; 86% in assay [18]. Further, the residual activity in assay [20] amounted to 96%.
`COc1ccc2c(c1)/C(=C/c1cnc[nH]1)C(=O)N2`: the residual activity in assay [11] came to 123%; in assay [14] it was 36%; in assay [18], 65%.
Take `COC(=O)[C@@]1(O)C[C@H]2O[C@]1(C)n1c3ccccc3c3c4c(c5c6ccccc6n2c5c31)C(=O)NC4`: the residual activity in assay [1] is 50%; in assay [2] it was 17%; in assay [3], 90% (inactive); in assay [4], 54%; in assay [5], 2%; in assay [6] it was 0%. The residual activity in assay [7] was 3%; in assay [8] it was -1%; in [9], 5%; in assay [10], 3%; in assay [11] it was 50%; in assay [12] it was 12%. Also, the residual activity in [13] is 15%; in assay [14], 2%; in [15], 2%; in assay [16], 1%; in assay [17] it was 33%; in assay [18] it was 3%. Also, the values for the residual activity in assay [19] and in assay [20] were 21% and 3%, respectively.
